Source: PubChem (National Center for Advancing Translational Sciences (NCATS))
Compounds with a hit are over-represented: about 7% of the library has one in this group of screens.
PLK1 PBD block: inhibitors of human PLK1 polo-box domain binding | Plk1 PBD binding of FITC phosphopeptide, fluorescence polarization | 360,000 tested, 2.8% active | Potency, µM, for the others: max response, negative = inhibition, most hits filed as inhibitors | P53350; further: potency means the concentration at half of the fitted maximal effect; series mostly up to about 57 µM; on the % scale 0 is the no-effect control and ±100 the full control effect; nearly all actives have a fitted effect of over 65% in size
KAT2A inh: inhibitors of human GCN5L2 histone acetyltransferase. Q92830. GCN5L2 HAT assay, ThioGlo1 CoA-SH fluorescence. Potency, µM (titrated, usually from 58.9 µM), without a hit: top-dose activity change, negative = inhibition, actives largely listed as inhibitors. 390,000 tested, 0.21% active; further: potency means the concentration at half of the fitted maximal effect; on the % scale 0 is the no-effect control and ±100 the full control effect
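qHTS, 1536-well. 20nM enzyme, pH 7.5 HEPES/EDTA/Tween-20 buffer; 15 min compound preinc., RT. Start: 75uM H3(1-25), 70uM AcCoA, 50uM ThioGlo1. Read Ex340/Em540 at t=0 (autofluorescence flag) and t=20 min.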
HP1b chromo inh: inhibitors of HP1-beta chromodomain binding to methylated histone tails. P83916. AlphaScreen HP1-beta / biotin-H3K9me3 peptide binding. Potency, µM (titrated, usually from 114 µM), for inactives: top-dose activity change, negative = inhibition, actives largely listed as inhibitors. 390,000 tested, 0.56% active. AID 540317; further: potency means the concentration at half of the fitted maximal effect; nearly all actives have a fitted effect of over 70% in size
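Compound inhibition of the preformed complex between 50 nM HP1-beta and 50 nM biotinylated H3K9me3 peptide was read by AlphaScreen. Buffer was PBS pH 7.4 with 0.01% Tween-20. Incubations ran 30 min at room temperature, with 10 ug/mL donor/acceptor beads.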
PI5P4K alpha inh: inhibitors of human PI5P4K alpha. 330,000 tested, 1.2% active. PI5P4Kalpha enzyme, ADP-Glo luminescence, 60 min; hits give low values. max response, %. P48426. AID 652105; active means max response of -50% or lower; inconclusive means between -30% and -50%; inactive means -30% or higher; further: value at the top dose of about 77 µM; on the % scale 0 is the no-effect control and ±100 the full control effect
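Compounds were pin-transferred onto PI5P4Kalpha and substrate in HEPES pH 7.4 buffer with EGTA, CHAPS and 5% DMSO. ATP (5 microM final) started the reaction, which ran 60 minutes at room temperature before ADP-Glo detection.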
JMJD2A Tudor: inhibitors of human JMJD2A Tudor domain; AID 504339; AlphaScreen JMJD2A-Tudor / H3K4me3 peptide binding; 390,000 tested, 4.4% active; Potency, µM (top dose mostly 114 µM), inactives show at the highest dose activity change, negative = inhibition, most hits filed as inhibitors; further: potency means the concentration at half of the fitted maximal effect; on the % scale 0 is the no-effect control and ±100 the full control effect; nearly all actives have a fitted effect of over 50% in size
BAZ2B inh: inhibitors of human BAZ2B bromodomain; AID 504333; AlphaScreen BAZ2B-H3K14Ac peptide displacement; 360,000 tested, 4.4% active; Potency, µM (doses to about 114 µM), for inactives: at the highest dose activity change, negative = inhibition, hits mostly inhibitors; further: potency means the concentration at half of the fitted maximal effect; on the % scale 0 is the no-effect control and ±100 the full control effect; nearly all actives have a fitted effect of over 60% in size
Target sequence (Q9UIF8 whole entry, looked up): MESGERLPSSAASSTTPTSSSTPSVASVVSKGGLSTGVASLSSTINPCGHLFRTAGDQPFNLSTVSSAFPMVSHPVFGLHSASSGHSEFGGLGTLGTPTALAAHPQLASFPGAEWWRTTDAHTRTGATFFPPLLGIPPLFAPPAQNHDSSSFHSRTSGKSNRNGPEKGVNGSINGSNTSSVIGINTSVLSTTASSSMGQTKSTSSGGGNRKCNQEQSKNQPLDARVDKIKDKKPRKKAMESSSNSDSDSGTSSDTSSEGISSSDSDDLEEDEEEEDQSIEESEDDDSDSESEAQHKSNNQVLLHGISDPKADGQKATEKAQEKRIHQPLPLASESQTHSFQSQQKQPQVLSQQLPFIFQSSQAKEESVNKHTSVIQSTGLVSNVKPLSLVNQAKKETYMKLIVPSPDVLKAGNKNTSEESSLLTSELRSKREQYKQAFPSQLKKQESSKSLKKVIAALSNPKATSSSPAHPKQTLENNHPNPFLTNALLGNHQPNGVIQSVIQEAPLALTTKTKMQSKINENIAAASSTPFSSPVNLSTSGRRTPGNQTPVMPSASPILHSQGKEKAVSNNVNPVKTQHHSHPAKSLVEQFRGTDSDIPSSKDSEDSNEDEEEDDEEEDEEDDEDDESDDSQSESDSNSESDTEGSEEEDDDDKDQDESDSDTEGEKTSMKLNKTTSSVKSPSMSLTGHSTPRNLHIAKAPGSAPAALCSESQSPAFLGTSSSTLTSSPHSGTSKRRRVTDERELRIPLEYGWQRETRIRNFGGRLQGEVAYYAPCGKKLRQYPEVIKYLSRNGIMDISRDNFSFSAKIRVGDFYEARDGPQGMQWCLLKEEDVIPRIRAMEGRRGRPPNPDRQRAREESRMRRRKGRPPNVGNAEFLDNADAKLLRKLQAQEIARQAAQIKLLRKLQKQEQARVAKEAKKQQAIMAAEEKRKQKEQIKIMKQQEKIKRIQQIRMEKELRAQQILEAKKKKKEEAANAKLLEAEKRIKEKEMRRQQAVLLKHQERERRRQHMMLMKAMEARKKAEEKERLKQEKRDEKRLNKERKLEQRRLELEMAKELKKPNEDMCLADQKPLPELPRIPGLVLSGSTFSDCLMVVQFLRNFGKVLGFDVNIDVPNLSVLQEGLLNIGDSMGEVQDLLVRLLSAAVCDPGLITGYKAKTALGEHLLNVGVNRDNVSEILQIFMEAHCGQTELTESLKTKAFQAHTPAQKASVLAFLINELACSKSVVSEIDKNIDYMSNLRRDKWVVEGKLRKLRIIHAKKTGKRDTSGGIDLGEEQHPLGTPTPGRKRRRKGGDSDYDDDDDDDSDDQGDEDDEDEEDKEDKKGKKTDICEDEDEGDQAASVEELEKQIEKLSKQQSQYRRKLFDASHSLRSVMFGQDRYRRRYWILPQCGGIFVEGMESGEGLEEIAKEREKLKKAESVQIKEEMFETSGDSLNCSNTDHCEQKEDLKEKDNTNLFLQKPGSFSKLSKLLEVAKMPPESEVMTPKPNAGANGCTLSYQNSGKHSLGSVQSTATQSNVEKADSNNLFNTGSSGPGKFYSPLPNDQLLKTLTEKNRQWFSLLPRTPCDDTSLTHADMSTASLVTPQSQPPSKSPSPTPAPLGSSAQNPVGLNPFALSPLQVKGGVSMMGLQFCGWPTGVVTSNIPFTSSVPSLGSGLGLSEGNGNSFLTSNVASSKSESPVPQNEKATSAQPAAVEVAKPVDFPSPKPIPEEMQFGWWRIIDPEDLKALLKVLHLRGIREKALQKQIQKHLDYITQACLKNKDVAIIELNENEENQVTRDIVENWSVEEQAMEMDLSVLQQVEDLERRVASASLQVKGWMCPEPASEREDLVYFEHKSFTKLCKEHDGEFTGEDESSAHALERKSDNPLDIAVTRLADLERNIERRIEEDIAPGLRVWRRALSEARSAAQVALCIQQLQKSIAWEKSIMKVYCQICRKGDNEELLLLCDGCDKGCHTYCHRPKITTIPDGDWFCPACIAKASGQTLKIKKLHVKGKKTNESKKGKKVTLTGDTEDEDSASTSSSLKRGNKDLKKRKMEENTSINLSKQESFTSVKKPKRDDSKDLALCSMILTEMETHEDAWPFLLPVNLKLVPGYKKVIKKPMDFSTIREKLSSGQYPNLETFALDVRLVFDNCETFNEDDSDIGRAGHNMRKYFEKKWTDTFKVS
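Multi-concentration screen (max 110 uM) measuring displacement of acetylated histone H3 peptide from BAZ2B by AlphaScreen, using 50 nM protein, 50 nM peptide and 10 ug/mL streptavidin donor plus Ni-chelate acceptor beads.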
* hit, by the source's call; ? = inconclusive; nt = no result given; [ ] = another dose, or the depositor's remark. Unless noted, the call rests on the fitted dose curve; in most records, active means well fitted curve in the direction sought with a large enough effect; inconclusive means small, poorly fitted or top-dose-only effect, or another doubt; inactive means no such curve, though single readings can be large; an effect the other way counts as inactive or inconclusive.

SMILES	PLK1 PBD block	KAT2A inh	HP1b chromo inh	PI5P4K alpha inh	JMJD2A Tudor	BAZ2B inh
Cc1cc(Br)ccc1OCCOCCN1CCCC1	-5.0%	-8.4%	2.4%	-2.8	25.1µM*	?
Cc1nn(-c2ccccc2)c(N2CCCC2)c1/C=N/NC(=O)c1ccccc1O	-0.5%	-9.1%	16.1%	4.2	-22.9%	-23.7%
Cc1ccccc1-c1csc2ncnc(Sc3nnnn3C)c12	nt	nt	nt	nt	-8.9%	nt
Cc1cc(C)n(-c2nnc(C)c(=O)[nH]2)n1	1.5%	1.6%	19.8%	nt	1µM*	7.08µM*
CCOC(=O)c1c(NC(=O)c2cccs2)sc(C(=O)N(C)C)c1C	23.8µM*	-2.9%	-13.1%	-5.1	-8.2%	1.9%
CC1=C(c2ccc(C(C)C)cc2)S(=O)(=O)N=C1N1CCC(C(=O)NCCc2ccco2)CC1	nt	-3.7%	-15.2%	nt	-9.7%	-11.4%
O=C1CCc2cc(S(=O)(=O)Nc3cccc(B(O)O)c3)ccc2N1	nt	nt	nt	nt	3.5%	nt
CN1/C(=C\C(=S)NC(=O)c2ccccc2Cl)C(C)(C)c2ccccc21	-14.5%	-6.6%	25.1µM*	1.7	25.1µM*	11.2µM*
COc1cc(-c2n[nH]c(=S)n2-c2ccccc2C(F)(F)F)cc(OC)c1OC	-20.1%	-2.7%	8.1%	-3.9	?	-16.1%
OCCC1CN(Cc2cc(F)ccc2-n2cccn2)CCN1C1CCCC1 (centres undefined)	-19.7%	1.0%	73.4%	2.6	-6.1%	-5.5%
COCCCNC(=S)NNC(=S)Nc1ccc(OC)cc1	-23.2%	-16.7%	?	-17.0	1.78µM*	-16.7%
CC(C(=O)O)C(=O)O	-8.1%	-2.0%	-18.1%	-17.7	79.4µM*	-3.9%
Cn1cccc1CC(=O)N/N=C\c1cccs1	-12.3%	-1.1%	6.4%	-1.5	-21.6%	50.1µM*
COc1ccc(OC)c(Nc2cc(C(=O)NCCCN3CCOCC3)c3ccccc3n2)c1	-3.7%	0.3%	-19.2%	4.9	?	?
Cc1cn([C@H]2C[C@H](O)[C@@H](CCC(=O)NCc3ccco3)O2)c(=O)[nH]c1=O	-12.3%	nt	4.5%	6.2	-15.8%	nt
O=C(NC(=S)Nn1cnnc1)c1ccccc1Br	29.9µM*	-16.8%	?	-14.2	-14.7%	-28.3%
Cc1ccc(-n2c(C)n[nH]c2=S)cc1	-6.6%	-1.1%	42.5%	-23.7	10µM*	4.3%
CC(C)C1C(C#N)=C(N)Oc2n[nH]c(C(C)(C)C)c21 (centres undefined)	2.6%	-6.4%	27.2%	0.1	0.8%	-5.6%
CC1CN(C(=O)COC(=O)/C=C/c2ccccc2)CC(C)O1 (centres undefined)	-6.0%	nt	nt	-3.2	nt	nt
CC(C)c1ccc(S(=O)(=O)Nc2ccc(N3CCOCC3)cc2)cc1	0.5%	-1.1%	-1.3%	5.5	-31.6%	44.7µM*
COc1cc(C2c3c(-c4c(C)cc(C)cc4O)n[nH]c3C(=O)N2Cc2ccco2)cc(OC)c1OC (centres undefined)	nt	-1.5%	-6.4%	nt	-23.6%	-3.1%
COc1ccc(-c2nc(SCC(=O)Nc3ccccc3)c(-c3ccc(F)cc3)[nH]2)cc1OC	nt	-8.7%	14.9%	nt	-6.2%	-15.0%
Cc1cccc(-n2c(O)c(C=Nc3ccccc3)c3ccccc3c2=O)n1	23.8µM*	-6.1%	?	-15.7	11.2µM*	-29.8%
COc1ccc(OC)c2sc(N(CCN(C)C)C(=O)/C=C/c3cccs3)nc12	-10.8%	-18.7%	7.5%[57 µM]	2.6	?	-24.9%
CCNc1ccc(Br)cc(C(=O)/C=C/c2c(Cl)cccc2Cl)c1=O	?	?	?	-18.4	89.1µM*	25.1µM*
SMILES	PLK1 PBD block	KAT2A inh	HP1b chromo inh	PI5P4K alpha inh	JMJD2A Tudor	BAZ2B inh
COc1ccccc1CNC(=O)c1ccc2[nH]c(C)c(C)c2c1	nt	-1.7%	?	nt	?	50.1µM*
O=C(O)c1cc(=O)c2cccc(O)c2[nH]1	nt	-7.6%	48.6%	nt	28.2µM*	nt
O=C1NC(=S)SC1=Cc1ccccc1Cl	21.2µM*	nt	?	-79.4*	?	nt
CCN(CC)CCCC(C)n1c(C)cc(C(=O)NS(=O)(=O)c2ccc(C)cc2)c1C (centres undefined)	0.7%	nt	nt	3.2	nt	nt
COC(=O)c1sccc1S(=O)(=O)N1CCN(c2cccc(C)c2C)CC1	nt	-14.9%	17.1%	nt	-8.3%	3.5%
CCCNc1ncc2c(=O)[nH][nH]c(=O)c2n1	-8.2%	nt	3.5%	-55.3*	20µM*	nt
CCCc1ccccc1OCCNC(C)=O	3.36µM*	-21.0%	-10.6%	?	15.8µM*	-5.0%
C=CCNc1c2c(nc3ncnn13)CC(C)CC2 (centres undefined)	-3.0%	3.2%	40.6%	1.4	1.4%	-4.6%
CN1CCc2c(sc3c2C(=O)NC(c2ccc(C(C)(C)C)cc2)N3)C1 (centres undefined)	nt	-4.8%	6.6%	nt	?	-16.7%
O=C(O)CCCC(=O)NNc1ncnc2ccccc12	2.2%	0.0%	9.5%	11.0	3.16µM*	7.9%
Cc1cc(C)n2ncc(C(=O)NC(C)C)c2n1	nt	nt	nt	nt	-15.6%	nt
CC(=O)N1c2ccc(S(=O)(=O)N3CCC(C(=O)Nc4ncccc4C)CC3)cc2CC1C (centres undefined)	-22.0%	-2.5%	4.6%	17.7	-7.5%	-4.5%
CN(C)S(=O)(=O)c1cccc(C(=O)Nc2n[nH]c(C(F)(F)F)n2)c1	-5.5%	1.8%	8.8%[57 µM]	-2.7	7.08µM*	-16.9%
O=c1c(-c2cc(F)cc(F)c2)nc2cnc(N3CCNCC3)nc2n1Cc1ccc(F)cc1	nt	-21.5%	nt	nt	nt	nt
CCOC(=O)c1cccc(Nc2cc(-c3ccccc3)ncn2)c1	nt	-16.1%	?	nt	-0.7%	50.1µM*
Cc1ccc(C(=S)N2CCCCCC2)cc1	?	-10.6%	15.6%	-21.3	-23.1%	-18.3%
Cc1ccc(CNC(=O)COC(=O)CCC(=O)c2cccs2)cc1	4.7%	-1.2%	41.3%	-2.1	15.5%	-3.6%
Cc1ccc(-c2ccccc2NC(=O)CCl)o1	-9.4%	-7.9%	-3.2%	6.3	-31.9%	?
O=c1oc2ccccc2c(O)c1Sc1ccc(Cl)cc1	-24.1%	nt	31.0%	-24.1	-16.0%	nt
